# This is part of a sample that, as a whole, favours compounds with a hit. Of some 83,000 tested, about 20% had one in any assay.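 Method: cells in 96-well plates; compound added at one concentration; 48 h incubation; percent growth measured; values under 10 scored active.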 Unmarked numbers belong to inactive results. Calls of active or inactive are those of the source.
# Tests used:
# Experiment in all cases: NCI-60 one-dose screen, 48 h (100 = growth as untreated, 0 = no growth, -100 = all killed)
# Details in all cases: 10 µM
# NCI-H23 lung = tested on: NCI-H23 lung
# NCI-H226 lung = tested on: NCI-H226 lung
# NCI-H322M lung = tested on: NCI-H322M lung
# HOP-62 NSCLC = tested on: HOP-62 NSCLC
# NCI-H460 lung = tested on: NCI-H460 lung
# HOP-92 NSCLC = tested on: HOP-92 NSCLC
# NCI-H522 lung = tested on: NCI-H522 lung
# A549/ATCC NSCLC = tested on: A549/ATCC NSCLC
# 786-0 renal = tested on: 786-0 renal
# COLO 205 colon = tested on: COLO 205 colon
Structure (SMILES),growth (NCI-H23 lung),growth (NCI-H226 lung),growth (NCI-H322M lung),growth (HOP-62 NSCLC),growth (NCI-H460 lung),growth (HOP-92 NSCLC),growth (NCI-H522 lung),growth (A549/ATCC NSCLC),growth (786-0 renal),growth (COLO 205 colon)
COc1ccc(Cn2cc3c(c2-c2cc(OC)c(OC)c(OC)c2)CCc2cnoc2-3)cc1N,15.8%,12.7%,14.9%,47.4%,-9.29% (active),80.8%,32.3%,28.5%,15.8%,-29.1% (active)
COc1ccc(Nc2ccnc(N3CCN(c4ccnc5cc(Cl)ccc45)CC3)n2)cc1,9.35% (active),1.67% (active),14.4%,16.5%,4.6% (active),-21.9% (active),-17.9% (active),7.39% (active),7.79% (active),-7.2% (active)
N#Cc1c(-c2ccccc2)nc(SCC(=O)N2CCOCC2)[nH]c1=O,104%,98%,98.1%,83.7%,105%,88.9%,83.6%,101%,100%,105%
COCc1cc2c(cc1Br)OCO2,96.7%,95.5%,96.5%,87.3%,106%,102%,88.6%,88.4%,102%,102%
CN(C)Cc1cccs1,94%,93.9%,101%,69.1%,108%,97.2%,94.2%,93.7%,103%,107%
O=[N+]([O-])c1cc2ncccc2c2ncccc12,81.3%,96.3%,80.3%,137%,66.9%,109%,15.8%,88.4%,110%,95.6%
COc1ccc(-n2nnc3c(sc4ccccc43)c2=O)cc1,68.5%,24.7%,37.7%,-8.23% (active),-18.2% (active),-4.08% (active),56.6%,10.8%,21.4%,80.7%
